Pf Dd2 growth: inhibitors of Plasmodium falciparum Dd2 growth. P. falciparum Dd2 growth, SYBR Green, 72 h. Potency, µM (highest dose often 28.9 µM), most hits filed as inhibitors. 4.3% of 120,000 active; active means well fitted inhibition curve with a large enough effect; further: nearly all actives have a fitted effect of over 65% in size
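Readout: SYBR Green fluorescence, 485 nm excitation, 535 nm emission, after ~16 h lysis at 37C. Before that, Dd2-infected red cells (2.5% hematocrit) grew 72 h with compound, 29 uM top final concentration.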
A number is an active result; 0 = inactive; [ ] = dose if it differs, or a comment. The full list was thinned out, with hits kept by preference.

SMILES	Pf Dd2 growth
O=C1NC[C@@H](CCC(=O)N2CCCCC2)N2C[C@@H](NC(=S)Nc3ccc(Cl)cc3)C[C@@H]12	6.3µM
CCCC1c2nccn2CCCN1C(=O)c1noc(C)c1COC (configuration not stated)	0
O=S(=O)(NCCc1noc(-c2ccccc2)n1)c1ccc(Cl)cc1	0
CN(CC1CCN(CCc2cccc(F)c2)CC1)C(=O)[C@@H](N)Cc1cnc[nH]1	0
Cc1nc(N2CCC(NC(=O)Cc3ccc(F)cc3)CC2)cc(C(F)(F)F)n1	0
CN(Cc1cccnc1)Cc1nc(C2(O)CCN(C(=O)c3ccc(F)cc3)CC2)cs1	0
Cc1cc(C)c2nc(N(Cc3cccnc3)C(=O)c3cccs3)sc2c1	10µM
COc1cccc(-c2cc(C3CCN(C(=O)c4cc(C)ccc4C)CC3)[nH]n2)c1	0
Cc1cnc(CC2CCN(S(=O)(=O)c3ccc4c(c3)CCC4)C2)n1CC1CC1 (configuration not stated)	0
O=C(C[C@@H]1O[C@H](CNC(=O)Nc2ccccc2)[C@@H](O)[C@H]1O)NC1CC1	0
COC1CN(c2ccc(C)cc2)C12CCN(C(=O)C1CCCC1)CC2 (configuration not stated)	0
Cc1cc(-c2cc3c(nc2-c2ccccc2)nc(C(=O)NC2CCN(C)CC2)n3C)ccn1	6.3µM
COC[C@H]1CCCN1[C@@H]1[C@H](O)[C@H](CO)O[C@@H]1CNC(=O)Nc1ccccc1	0
Cc1ccc(C)c(S(=O)(=O)c2nnn3c2nc(N2CCCCC2)c2ccccc23)c1	13µM
c1ccc(Nc2cc3c(cn2)NCCN(Cc2ccsc2)C3)cc1	0
CS(=O)(=O)N1CCC(C2CCN(C(=O)Cc3cccc(F)c3)C2)CC1 (configuration not stated)	0
Cc1cc2c(c(=O)n(-c3ccccc3)c(=O)n2CC(=O)Nc2ccc3c(c2)OCO3)n1C	0
CN1CCCCC12Cc1ccccc1CN(C(=O)CCCC(=O)O)C2 (configuration not stated)	0
Cc1noc(C)c1-c1cc(-c2ccncc2)cn2cncc12	0
Cn1cc(Cl)cc1C(=O)N1CC[C@@]2(O)CCN(C(=O)C3CCC3)C[C@H]2C1	0
Cc1cccc(NC(=O)CSC2=Nc3ccccc3C3=NC(CC(=O)NCc4cccs4)C(=O)N23)c1 (configuration not stated)	3.2µM
CC(C)c1cc(C(=O)N2C[C@@H](C)[C@](O)(C3CC3)C2)nc2ncnn12	0
O=C(c1cccc(OC2CN(Cc3ccc(F)cc3Cl)C2)c1)N1CCOCC1	0
COCCN1C(=O)c2cccn2CC1CNS(=O)(=O)c1ccc(F)cc1 (configuration not stated)	0
CCOc1ccc(CC(=O)NC2CCN(c3cc(-c4ccccc4)[nH]n3)C2)cc1OCC (configuration not stated)	7.9µM
SMILES	Pf Dd2 growth
COc1cc(Cl)cc(CN2CCC3(CCCNC3)C2)c1OC (configuration not stated)	8.9µM
CC(=O)N1CCN(C(=O)c2ncoc2C2CC2)CC(O)C1 (configuration not stated)	0
CNC(=O)[C@H]1C[C@H](Oc2ccccc2)CN1S(=O)(=O)c1ccc(OC)cc1	0
Cc1ccc(S(=O)(=O)N(C)C2CCCc3ccccc32)cc1 (configuration not stated)	0
CCn1ccc(C(=O)NCC2Cn3cccc3CN2Cc2ccccc2)n1 (configuration not stated)	14µM
CN(CC1CCOC1)S(=O)(=O)c1cccs1 (configuration not stated)	0[5.79 µM]
Cn1nc(C(=O)N2CCCC(CN3CCCC3)CC2)c2ccccc21 (configuration not stated)	3.16µM
O=C(NC(C(=O)N1CCCCC1)C1CCN(C(=O)c2ccccc2)CC1)c1ccccc1Cl (configuration not stated)	0
CN1CCC(N2CCN(C(=O)c3ccncc3)CC2)C1=O (configuration not stated)	0
COC(=O)c1ccc(NC(=O)CSc2ccc(-c3sc(-c4ccccc4)nc3C)nn2)cc1	12.6µM
COCc1nc(C2CCCN(C(=O)c3cc(OC)cc(OC)c3)C2)no1 (configuration not stated)	0
COc1ccccc1N1CCN(c2ncc3c(n2)CCN(Cc2ccccc2F)C3)CC1	0[5.79 µM]
Cc1cc(Cl)ccc1S(=O)(=O)N1CCC(Oc2ccc(C(N)=O)cn2)CC1	0
Cc1ccccc1NC(=O)Cn1c(C)cc2nc3n(c(=O)c21)CCCCC3	0
CN(C)Cc1ccc(-c2cc(-c3ccc(=O)[nH]c3)c3cncn3c2)cc1	0
COc1ccc(S(=O)(=O)N2CCC(c3nnc(-c4ccccc4C)o3)CC2)c(OC)c1	0
COc1ccc(C(=O)N2C[C@@H]3C[C@H](C2)c2c(NC(=O)Nc4ccccc4OC)ccc(=O)n2C3)cc1	0
Cc1ccc(N2CCC(NC(=O)c3ccc(C#N)cc3)C2=O)cc1C (configuration not stated)	0
O=C(c1ccncc1)N1CCC(Oc2nccnc2N2CCOCC2)C1 (configuration not stated)	0
COc1ccc2[nH]cc(CCNC(=O)Nc3cccc(F)c3)c2c1	0
COc1ccc(-c2cc(C[C@H]3CNCC[C@H]3CC(=O)NCc3cccnc3)no2)cc1	0
Cc1cccc2nc(-c3ccccn3)c(Nc3ccc(F)cc3)n12	3.16µM
Cc1cc(F)ccc1NC(=O)c1cc2n(n1)CC(c1ccc(Br)cc1)OC2 (configuration not stated)	0
CNC(=O)[C@@H]1CN(C(=O)c2ccoc2)C[C@H]1COC	0
O=C(c1cnccn1)N1CC(F)(F)C[C@H]1c1nc(-c2ccncc2)no1	0
SMILES	Pf Dd2 growth
COc1ccc(Nc2c(-c3ccco3)nc3cccc(C)n23)cc1	0
O=C(CC1CCc2ccccc21)N1CCCN(c2ncccn2)CC1 (configuration not stated)	0
CCC1CN(Cc2nc(CCOC)no2)CCC(=O)N1Cc1ccccc1 (configuration not stated)	0
CCCC(C)c1nnc(NC(=O)Cc2ccc(OC)cc2OC)s1 (configuration not stated)	0
Cc1cccc(C)c1NC(=O)C1CCCN1S(=O)(=O)c1cccc2nsnc12 (configuration not stated)	0
Cc1ccc(-c2cc3c(=O)n(CCNC(=O)c4ccc(F)c(F)c4)ccn3n2)c(C)c1	0
O=C1NC2(CCCN(C(=O)c3ccccc3F)C2)COc2ccccc21 (configuration not stated)	0
O=C1CCC2(CCNCC2)CCN1	0
COc1cccc(N2CCN(C(=O)c3cnn(-c4ccc(C)cc4C)c3C3CCN(C(=O)OC(C)(C)C)CC3)CC2)c1	6.3µM
C[C@@H]1CN(C(=O)c2cnc3sccn3c2=O)C[C@@]1(O)C1CCC1	0
COc1ccc(-c2cn3c(n2)sc2cc(C(=O)Nc4c(C)cccc4C)ccc23)cc1	0
COC[C@@H]1CN(c2ncccn2)C[C@H]1C(=O)N1CCOCC1	0
COc1ccc(Nc2ncnc3onc(-c4ccc(Cl)cc4)c23)cc1Cl	0
CCOC(=O)c1cc(-c2ccccc2)n(CCC(=O)Nc2cc(C)cc(C)c2)c1C	3.2µM
Cc1cnc(C2CC2)n1C1CCCNC1 (configuration not stated)	0
CCN1C(=O)C2(CCN(S(=O)(=O)c3ccc(Cl)cc3C)CC2)c2ccccc21	1µM
O=c1cc(-c2ccccc2)c2ccc3c(c2o1)CN(Cc1ccccc1)CO3	1µM
Cc1cccc(NC(=O)Cn2c(-c3cccc(Cl)c3)nc(C)c(CCO)c2=O)c1	0
O=C(CCS(=O)(=O)c1cc(Br)cc2c1N(C(=O)C1CC1)CC2)Nc1ccc(F)cc1	4µM

From PubChem
